Compounds without any hit were thinned out: in the full panel of roughly 83,000, 20% have a hit.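 The endpoint reported here, percent growth, reads 100 for growth as untreated, 0 for no net growth and -100 for all cells dead.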 The source made the active and inactive calls. The calls were made as follows: active = growth percent below 10; inactive = the rest.
tested on: MDA-MB-468 breast; test: NCI-60 one-dose screen, 48 h (100 = growth as untreated, 0 = no growth, -100 = all killed); details: 10 µM unless noted

Row | SMILES | growth
1 | COc1ccc(NC(=S)NNc2ccc(-c3ccc(OC)c(OC)c3)nn2)cc1 | 109% (inactive)
2 | CCCCNC(=O)Oc1ccc(/C(=C(/CC)Cc2ccccc2)c2ccc(OCCCN(C)C)cc2)cc1 | 72.9% (inactive)
3 | CN([O-])c1nc(N(C)[O-])nc(N2CCOCC2)n1.CN([O-])c1nc(N(C)[OH2+])nc(N2CCOCC2)n1.[Fe+3] | -52.3% [100 µM] (active)
4 | O=C(CCCCCn1c2ccccc2c2c3c(c4c5ccccc5[nH]c4c21)C(=O)N(O)C3=O)N1CCOCC1 | 3.68% (active)
5 | CCN1CCN(C(=O)[C@@]2(C)CC[C@]3(C)CC[C@]4(C)C(=CC(=O)[C@@H]5[C@@]6(C)CC[C@H](OCCC#N)C(C)(C)[C@@H]6CC[C@]54C)[C@@H]3C2)CC1 | 90.9% (inactive)
6 | COc1cc2nccc(Oc3ccc(NC(=O)C4(C(=O)Nc5ccc(F)cc5)CC4)cc3)c2cc1O | 86.4% (inactive)
7 | CC(C)(C)OC(=O)N1C/C(=C\c2cccs2)C(=O)/C(=C/c2cccs2)C1 | 87.5% (inactive)
8 | Cc1ccc2c(c1)/C(=N\N=C/c1cn(C(C)C)c3ccccc13)C(=O)N2 | 7.43% (active)
9 | CC(C)C[C@H](NC(=O)CCn1ccc2ccccc2c1=O)B(O)O | 6.61% (active)
10 | CCOC(=O)C(CCC#N)(CCC#N)C(=O)OCC | 99.9% (inactive)
11 | CC1CC2C3CCC4=CC(=O)CCC4(C)C3CCC2(C)C1(O)C(=O)CO (stereo not given) | 115% (inactive)
12 | COc1cccc(/C=C2\COc3ccc(-c4ccccc4)cc3C2=O)c1 | 7.82% (active)
13 | COc1cc(/C=C/C(=O)c2cc(-c3ccc(C(F)(F)F)cc3)ccc2O)cc(OC)c1OC | 57.9% (inactive)
14 | COc1ccc(NC2=C(Cl)C(=O)c3nc(C)ccc3C2=O)cc1OC | 58.1% (inactive)
15 | COc1ccc(/C=C2\CN(Cc3cn(CCCNc4ccnc5cc(Cl)ccc45)nn3)C/C(=C\c3ccc(OC)cc3)C2=O)cc1 | 57.5% (inactive)
16 | O=c1c2cc(F)ccc2oc2c(NCCNCCO)nc3ccccc3c12 | -14.5% (active)
17 | O=C(/C=C\c1ccc(Cl)c(Cl)c1)c1ccccc1 | 79.8% (inactive)
18 | O=[N+]([O-])c1cccc(-c2nc3sccn3c2-c2ccnc(NCCNS(=O)(=O)c3ccc(C(F)(F)F)cc3)n2)c1 | 28.3% (inactive)
19 | COC(=O)[C@@H]1CC[C@]2(C)[C@H](CC[C@@H]3O[C@@]32C)[C@@]1(C)CC(=O)c1ccoc1 | 95.7% (inactive)
20 | OC(Cc1cccnc1)c1ccccc1 (stereo not given) | 111% (inactive)

Row | SMILES | growth
21 | O=S(=O)(NCCCNc1nccc(-c2c(-c3ccc(F)c(O)c3)nc3sccn23)n1)c1ccc(F)cc1 | -0.153% (active)
22 | O=C1c2cc3c(cc2-c2c1c1ccc(Cl)cc1c(=O)n2CCCN1CCOCC1)OCO3 | 31.6% (inactive)
23 | CC(=O)OCC(=O)C1(O)C(C)CC2C3C=C(C)C4=Cc5c(cnn5-c5ccccc5)CC4(C)C3C(O)CC21C (stereo not given) | -10.9% (active)
24 | Clc1cc2c(c(CSc3nc4ccccc4n4cccc34)c1)OCOC2 | -1.64% (active)
25 | O=C1/C(=C/c2ccc(Cl)cc2)COc2ccc(O)c(O)c21 | -15.3% (active)
26 | N#C/C(=C/c1c(O)ccc2ccccc12)C(N)=O | 97.3% (inactive)
27 | CC1(O)CCCCCC1 | 100% (inactive)
28 | O=C(Nc1ccc(F)cc1F)c1cc(Cl)ccc1O | -4.07% (active)
29 | C(=N\Nc1ncc(-c2cc3cc4c(cc3o2)OCO4)s1)/c1ccco1 | 27.3% (inactive)
30 | COc1cccc(C2CC(=O)Nc3cc4c(cc32)CCC4)c1OC (stereo not given) | -2.82% (active)
31 | COc1ccc(Cl)cc1NC(=O)C(Br)C(Br)C(=O)O (stereo not given) | -79% (active)
32 | CCOC(=O)C1=C(C)NC(SCc2nnc(-c3ccc(Cl)cc3)o2)=NC1c1ccc(Cl)cc1Cl (stereo not given) | 88.4% (inactive)
33 | CS(=O)(=O)c1ccc(C(=O)N/N=C/c2ccccc2O)cc1 | 64.7% (inactive)
34 | CCN(CC)CCCC(C)N=C(C1=C(C(=NC(C)CCCN(CC)CC)c2cccc(OC)c2)C(=O)NC1=O)c1cccc(OC)c1 (stereo not given) | -50.4% (active)
35 | Clc1ncccc1Nc1ccc2nnc(-c3ccncc3)n2n1 | 99.9% (inactive)
36 | CN1CCN(Cc2ccc(NC(=O)c3cncc(C#Cc4cnc5ccc(OCC6COC6)nn45)c3)cc2C(F)(F)F)CC1 | -60.7% (active)
37 | O=c1oc2c(cc1-c1ccccc1)c(=O)[nH]c1ccccc12 | 105% (inactive)
38 | Cc1ccc(S(=O)(=O)/C(=C\c2ccc(Cl)cc2)C(=O)c2ccccc2)cc1 | 105% (inactive)
39 | O=c1[nH]c(N2CCC(Cc3ccccc3)CC2)nc2sc3c(c12)CCCC3 | 104% (inactive)
40 | CC(O)CN(CC(C)O)c1ccc2c(c1)Cc1cc([N+](=O)[O-])ccc1-2 (stereo not given) | 100% (inactive)

Source: PubChem BioAssay (NCI)
